According to the supplement of paper PMC9942566:
Where a name gives a salt, the structure may show the parent alone. ± gives the standard deviation of the averaged measurements.

Test system: Serratia marcescens K904 PosmB-luxCDABE reporter (pMQ747)
Test: PosmB-lux reporter fold induction (RLU/OD600 relative to no-compound control), highest over Biolog concentrations; higher = stronger Rcs reporter activation
Conditions: Biolog plate: PM11; well positions: C1-4; wild type K904; 4 h
Procedure: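 Serratia marcescens K904 (wild type) or its isogenic ΔrcsB mutant, carrying the Rcs-dependent PosmB-luxCDABE reporter plasmid pMQ747, was grown in LB at OD600 0.1 in Biolog Phenotype MicroArray plates PM11-20 for 4 h at 30-32°C. Each compound is present at 3-4 proprietary concentrations (not stated); per the Fig. S1 legend the value given is the highest fold over those wells. Three independent trials.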

SMILES | PosmB-lux reporter fold induction
Cc1c(N)nc([C@H](CC(N)=O)NC[C@H](N)C(N)=O)nc1C(=O)N[C@H](C(=O)N[C@H](C)[C@@H](O)[C@H](C)C(=O)N[C@H](C(=O)NCCc1nc(-c2nc(C(=O)NCCC[S+](C)C)cs2)cs1)[C@@H](C)O)[C@@H](OC1OC(CO)C(O)C(O)C1OC1OC(CO)C(O)C(OC(N)=O)C1O)c1cnc[nH]1 (stereo not given in full) [Bleomycin] | 1.6 ± 0.14

Same assay, conditions: Biolog plate: PM11; well positions: G9-12; wild type K904; 4 h

SMILES | PosmB-lux reporter fold induction
O=[Te]([O-])[O-].[K+].[K+] [Potassium tellurite] | 1.58 ± 0.69

Same assay, conditions: Biolog plate: PM13; well positions: A9-12; wild type K904; 4 h

SMILES | PosmB-lux reporter fold induction
[Cl][Ni][Cl] [Nickel chloride] | 1.33 ± 0.21

Same assay, conditions: Biolog plate: PM13; well positions: B9-12; wild type K904; 4 h

SMILES | PosmB-lux reporter fold induction
CCn1cc(C(=O)O)c(=O)c2cc3c(cc21)OCO3 [Oxolinic acid] | 2.12 ± 0.57

Same assay, conditions: Biolog plate: PM13; well positions: C9-12; wild type K904; 4 h

SMILES | PosmB-lux reporter fold induction
[K+].[K+].[O]=[Cr](=[O])([O-])[O-] [Potassium chromate] | 2.55 ± 0.8

Same assay, conditions: Biolog plate: PM13; well positions: E5-8; wild type K904; 4 h

SMILES | PosmB-lux reporter fold induction
CN[C@@H]1[C@@H](O)[C@@H](O[C@@H]2[C@@H](O)[C@H](O[C@H]3O[C@H]([C@@H](C)O)[C@@H](O)[C@H](O)[C@H]3N)[C@@H](N)C[C@H]2N)OC[C@]1(C)O [Geneticin (G418)] | 1.38 ± 0.22

Same assay, conditions: Biolog plate: PM14; well positions: B5-8; wild type K904; 4 h

SMILES | PosmB-lux reporter fold induction
CCCCc1ccc(C(=O)O)nc1 [Fusaric acid] | 3.83 ± 1.8

Same assay, conditions: Biolog plate: PM14; well positions: B9-12; wild type K904; 4 h

SMILES | PosmB-lux reporter fold induction
O=[As]([O-])([O-])[O-].[Na+].[Na+].[Na+] [Sodium arsenate] | 2.1 ± 0.74

Same assay, conditions: Biolog plate: PM14; well positions: D1-4; wild type K904; 4 h

SMILES | PosmB-lux reporter fold induction
[Cl][Cd][Cl] [Cadmium chloride] | 1.35 ± 0.73

Same assay, conditions: Biolog plate: PM14; well positions: D9-12; wild type K904; 4 h

SMILES | PosmB-lux reporter fold induction
[Na+].[Na+].[O]=[Cr](=[O])([O-])[O][Cr](=[O])(=[O])[O-] [Sodium dichromate] | 1.55 ± 0.067

Same assay, conditions: Biolog plate: PM14; well positions: G9-12; wild type K904; 4 h

SMILES | PosmB-lux reporter fold induction
O=[N+]([O-])[O-].[Na+] [Sodium nitrate] | 3.75 ± 1.3

Same assay, conditions: Biolog plate: PM15; well positions: E9-12; wild type K904; 4 h

SMILES | PosmB-lux reporter fold induction
C[n+]1ccc(-c2cc[n+](C)cc2)cc1 [Methyl viologen] | 1.4 ± 0.25

Same assay, conditions: Biolog plate: PM15; well positions: G5-8; wild type K904; 4 h

SMILES | PosmB-lux reporter fold induction
[N-]=[N+]=[N-] [Sodium azide] | 34 ± 10

Same assay, conditions: Biolog plate: PM15; well positions: H1-4; wild type K904; 4 h

SMILES | PosmB-lux reporter fold induction
O=[N+]([O-])c1ncc[nH]1 [2-Nitroimidazole] | 1.17 ± 0.56

Same assay, conditions: Biolog plate: PM16; well positions: C1-4; wild type K904; 4 h

SMILES | PosmB-lux reporter fold induction
CN(C)S(=O)(=O)N(SC(F)(Cl)Cl)c1ccccc1 [dichlofluanid] | 1.03 ± 0.34

Same assay, conditions: Biolog plate: PM16; well positions: C9-12; wild type K904; 4 h

SMILES | PosmB-lux reporter fold induction
CCCCCCCCCCCCCCCC[n+]1ccccc1 [cetylpyridinium] | 1.47 ± 0.48

Same assay, conditions: Biolog plate: PM16; well positions: D1-4; wild type K904; 4 h

SMILES | PosmB-lux reporter fold induction
O=[N+]([O-])c1ccc(Cl)c([N+](=O)[O-])c1 [1-chloro-2,4-dinitrobenzene] | 1.37 ± 0.54

Same assay, conditions: Biolog plate: PM16; well positions: F1-4; wild type K904; 4 h

SMILES | PosmB-lux reporter fold induction
O=[Te]([O-])[O-].[K+].[K+] [potassium tellurite] | 1.75 ± 1.1

Same assay, conditions: Biolog plate: PM16; well positions: F5-8; wild type K904; 4 h

SMILES | PosmB-lux reporter fold induction
O=[Se]([O-])[O-].[Na+].[Na+] [sodium selenite] | 1.03 ± 0.38

Same assay, conditions: Biolog plate: PM17; well positions: A5-8; wild type K904; 4 h

SMILES | PosmB-lux reporter fold induction
NC(CCl)C(=O)O [b-chloro-L-alanine hydrochloride] | 1.57 ± 0.59

Same assay, conditions: Biolog plate: PM17; well positions: B5-8; wild type K904; 4 h

SMILES | PosmB-lux reporter fold induction
CNC1CC(N)C(O)C(OC2OC(CO)C(O)C3OC4(OC(C(N)CO)C(O)C(O)C4O)OC23)C1O (stereo not given) [hygromycin B] | 1.46 ± 0.35

Same assay, conditions: Biolog plate: PM17; well positions: C1-4; wild type K904; 4 h

SMILES | PosmB-lux reporter fold induction
Nc1ccncc1 [4-aminopyridine] | 10.2 ± 7.7

Same assay, conditions: Biolog plate: PM17; well positions: D1-4; wild type K904; 4 h

SMILES | PosmB-lux reporter fold induction
CC1=C(C(=O)Nc2ccccc2)S(=O)(=O)CCO1 [oxycarboxin] | 2.25 ± 0.26

Same assay, conditions: Biolog plate: PM17; well positions: D5-8; wild type K904; 4 h

SMILES | PosmB-lux reporter fold induction
Nc1ncn[nH]1 [3-amino-1,2,4-triazole] | 1.11 ± 0.18

Same assay, conditions: Biolog plate: PM17; well positions: G1-4; wild type K904; 4 h

SMILES | PosmB-lux reporter fold induction
O=C(O)CCCc1ccc(N(CCCl)CCCl)cc1 [chlorambucil] | 1.34 ± 0.1

Same assay, conditions: Biolog plate: PM18; well positions: C9-12; wild type K904; 4 h

SMILES | PosmB-lux reporter fold induction
Oc1c(Cl)c(Cl)c(Cl)c(Cl)c1Cl [pentachloro-phenol] | 1.04 ± 0.25

Same assay, conditions: Biolog plate: PM18; well positions: E5-8; wild type K904; 4 h

SMILES | PosmB-lux reporter fold induction
[O-][I+3]([O-])([O-])O [sodium m-periodate] | 2.47 ± 0.4

Same assay, conditions: Biolog plate: PM18; well positions: E9-12; wild type K904; 4 h

SMILES | PosmB-lux reporter fold induction
[Cl][Sb]([Cl])[Cl] [antimony (III) chloride] | 0.722 ± 0.067

Same assay, conditions: Biolog plate: PM18; well positions: F1-4; wild type K904; 4 h

SMILES | PosmB-lux reporter fold induction
NNC(N)=O [semicarbazide] | 3.39 ± 0.38

Same assay, conditions: Biolog plate: PM18; well positions: G1-4; wild type K904; 4 h

SMILES | PosmB-lux reporter fold induction
Oc1cc(Cl)ccc1Oc1ccc(Cl)cc1Cl [triclosan] | 1.45 ± 0.61

Same assay, conditions: Biolog plate: PM18; well positions: G5-8; wild type K904; 4 h

SMILES | PosmB-lux reporter fold induction
Nc1n[nH]c(N)n1 [3,5-diamino-1,2,4-triazole (Guanazole)] | 1.96 ± 0.29

Same assay, conditions: Biolog plate: PM18; well positions: H5-8; wild type K904; 4 h

SMILES | PosmB-lux reporter fold induction
Oc1ccccc1-c1ccccc1 [2-phenylphenol] | 2.88 ± 0.52

Same assay, conditions: Biolog plate: PM18; well positions: H9-12; wild type K904; 4 h

SMILES | PosmB-lux reporter fold induction
CC1=CC(=O)c2c(O)cccc2C1=O [plumbagin] | 0.936 ± 0.027

Same assay, conditions: Biolog plate: PM20; well positions: C5-8; wild type K904; 4 h

SMILES | PosmB-lux reporter fold induction
CN1[C@@H]2CC[C@H]1C[C@@H](OC(=O)C(CO)c1ccccc1)C2 (stereo not given in full) [atropine] | 2.56 ± 0.59

Same assay, conditions: Biolog plate: PM20; well positions: E5-8; wild type K904; 4 h

SMILES | PosmB-lux reporter fold induction
CCCCCCCCCCCCNC(=N)N [dodine] | 1.94 ± 0.27

Same assay, conditions: Biolog plate: PM20; well positions: F1-4; wild type K904; 4 h

SMILES | PosmB-lux reporter fold induction
O=c1cc(O)c2ccccc2o1 [4-hydroxyl-coumarin] | 2.25 ± 0.64

Same assay, conditions: Biolog plate: PM20; well positions: G1-4; wild type K904; 4 h

SMILES | PosmB-lux reporter fold induction
O=C1C2CC=CCC2C(=O)N1SC(Cl)(Cl)Cl (stereo not given) [captan] | 2.3 ± 0.41

Same assay, conditions: Biolog plate: PM20; well positions: G9-12; wild type K904; 4 h

SMILES | PosmB-lux reporter fold induction
Oc1cccc2cccnc12 [8-hydroxy-quinoline] | 2.7 ± 0.72

Same assay, conditions: Biolog plate: PM20; well positions: H1-4; wild type K904; 4 h

SMILES | PosmB-lux reporter fold induction
O=C1C=C2C(=CCOC2O)O1 (stereo not given) [patulin] | 1.71 ± 0.23

Same assay, conditions: Biolog plate: PM20; well positions: H5-8; wild type K904; 4 h

SMILES | PosmB-lux reporter fold induction
Cc1ccc(N(SC(F)(Cl)Cl)S(=O)(=O)N(C)C)cc1 [tolylfluanid] | 1.32 ± 0.14
